IDE exosite FP = insulin-degrading enzyme (human) exo-site inhibition; purified IDE, FL-6b probe fluorescence polarization; hits give low values; z-score at 20 µM; 17,000 compounds, 6.3% hits; AID 1259349;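 active = z-score of -3 or lower, meaning strong loss of probe binding signal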;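 also: His-tagged human IDE residues 42-1019 made in E. coli with 30 nM FL-6b probe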
* = called active by the depositor; ! = not active in a repeat. Only a selection was taken, and hits are over-represented in it overall.

SMILES	IDE exosite FP
COCC(=O)N1CCCCN2[C@H](C1)[C@@H](c1ccc(-c3ccc(F)cc3)cc1)[C@@H]2CO	1.1
COc1ccccc1CN1C[C@@H]2N[C@H](C1)C2c1ccc(-c2ccc(C#N)cc2)cc1 (some centres not stated)	-1.2
COc1ccccc1NC(=O)N1CCCCN2[C@H](CO)[C@H](c3ccc(-c4cccc(C)c4)cc3)[C@H]2C1	-1.5
O=C(C[C@H]1CC[C@@H](NC(=O)c2cccnc2)[C@@H](CO)O1)NCc1ccc(Cl)c(Cl)c1	0.99
N#C[C@H]1[C@H](c2ccc(-c3ccccc3F)cc2)[C@@H](CO)N1C(=O)c1ccccn1	0.88
COc1ccc(-c2ccc([C@H]3[C@H]4CN(C(=O)C5CCCC5)CC(=O)N4[C@H]3CO)cc2)cc1	-1.1
O=C(CN1CCOCC1)N1CCCCN2[C@@H](CO)[C@@H](c3ccc(Br)cc3)[C@@H]2C1	1.3
CC(C)NC(=O)N1CCCCN2[C@H](CO)[C@H](c3ccc(Br)cc3)[C@@H]2C1	2.4
CC(C)NC(=O)N(C)C[C@H]1Oc2ccc(NC(=O)Cc3ccccc3)cc2CC(=O)N([C@H](C)CO)C[C@H]1C	1.2
Cc1cccc(-c2ccc([C@@H]3[C@H]4CN(C(=O)c5ccncc5)CCCCN4[C@H]3CO)cc2)c1	-17*
O=C1N[C@H](c2ccccc2)COCc2cn(nn2)CC[C@H]1Cc1ccc(C(F)(F)F)cc1	0.57
CCNC(=O)C[C@H]1CC[C@H]2[C@@H](COC[C@H](O)CN2C(=O)C2CCCC2)O1	-0.35
CCN(C[C@@H]1N[C@H](CO)[C@H]1c1ccc(-c2ccc(F)cc2)cc1)C(=O)COC	1.8
CC(=O)NC[C@@H]1[C@@H](c2ccc(C3=CCCC3)cc2)[C@H](CO)N1Cc1cccnc1	-0.5
CCCC#Cc1ccc([C@@H]2[C@H](CO)N3CCCCN(S(=O)(=O)CC)C[C@@H]23)cc1	-3*
COc1cccc(C#Cc2ccc([C@@H]3[C@H]4CN(C(=O)Cc5cccnc5)CC(=O)N4[C@H]3CO)cc2)c1	-5*
COc1cccc(-c2ccc([C@@H]3[C@@H](CO)N4CCCCN(C(=O)c5ccc(F)cc5)C[C@@H]34)cc2)c1	-0.76
Cc1cccc(-c2ccc([C@@H]3[C@@H](CO)N4CCCCN(CCC(F)(F)F)C[C@@H]34)cc2)c1	-0.68
COc1cccc(-c2ccc(C3[C@@H]4CN(C(=O)C5CCCCC5)C[C@H]3N4)cc2)c1 (some centres not stated)	-0.31
CN1C(=O)c2cc(NC(=O)Cc3cccs3)ccc2OC[C@H]2O[C@H](CC(=O)NCCCN3CCOCC3)CC[C@@H]21	-0.35
CCCNC(=O)N1[C@H](CNC(=O)c2ccc(F)cc2)[C@H](c2ccccc2)[C@@H]1CO	2.3
Cc1ccccc1-c1ccc([C@@H]2[C@H](CO)N3CCCCN(C(=O)Nc4cccc(F)c4)C[C@@H]23)cc1	0.19
CN(C)CC#Cc1ccc([C@@H]2[C@@H](CO)N3C(=O)CN(C(=O)c4cccc(F)c4)C[C@H]23)cc1	0.41
CNC[C@H]1Oc2c(NC(=O)Nc3cccc4ccccc34)cccc2C(=O)N([C@@H](C)CO)C[C@H]1C	-0.37
C/C=C/c1ccc([C@H]2[C@@H](CO)N3CCCCN(C)C[C@H]23)cc1	0.65
SMILES	IDE exosite FP
O=C(NC1CCCC1)N1CC(=O)N2[C@H](CO)[C@@H](c3ccc(-c4ccc(F)cc4)cc3)[C@H]2C1	2.4
O=C(c1cccnc1)N1CC(=O)N2[C@H](C1)[C@@H](c1ccc(-c3ccccc3F)cc1)[C@@H]2CO	-2.7
O=S(=O)(Cc1ccccc1)N1CCCCN2[C@H](CO)[C@@H](c3ccc(C#Cc4ccccc4)cc3)[C@H]2C1	5.1
Cc1ccccc1-c1ccc([C@H]2[C@@H](CO)N3CCCCN(C(=O)c4cccnc4)C[C@H]23)cc1	-16*
O=C(c1ccncc1)N1C[C@@H]2N[C@H](C1)C2c1ccc(-c2ccncc2)cc1 (some centres not stated)	3.2
COCC(=O)N1C[C@H](C)[C@@H](OC)CN(C)C(=O)c2ccc(NC(=O)Nc3cccc(F)c3)cc2OC[C@H]1C	0.96
COCC(=O)Nc1ccc2c(c1)C(=O)N(C)[C@@H]1CC[C@H](CC(=O)NCCCN(C)C)O[C@H]1CO2	-3.3*
CC(C)C#Cc1ccc([C@@H]2[C@H](C#N)N(C(=O)c3cccc(F)c3)[C@H]2CO)cc1	-0.35
COC(=O)c1ccc(CN2CC(=O)N3[C@H](CO)[C@@H](c4ccc(Br)cc4)[C@@H]3C2)cc1	-3.5*
COc1ccccc1S(=O)(=O)N1CC[C@@H]2[C@H]1c1cc(-c3cccc(C#N)c3)ccc1N(C)[C@H]2CO	2.2
COc1cccc(-c2ccc([C@@H]3[C@@H](C#N)N(C(=O)Cc4ccncc4)[C@@H]3CO)cc2)c1	-10*
CNC[C@H]1Oc2cc(C#Cc3ccccc3OC)ccc2S(=O)(=O)N([C@H](C)CO)C[C@@H]1C	-0.45
COCC#Cc1ccc([C@@H]2[C@H](CO)N3C(=O)CN(C(=O)CN4CCOCC4)C[C@@H]23)cc1	0.78
